Records with an inconclusive call do not appear. Active and inactive are the calls of the source. Unless noted, the call rests on the fitted dose curve; in most records, active means well fitted curve in the direction sought with a large enough effect; inconclusive means small, poorly fitted or top-dose-only effect, or another doubt; inactive means no such curve, though single readings can be large; an effect the other way counts as inactive or inconclusive.
How the values were obtained:
[1] = Cytotoxicity counterscreen for NFkB agonists and antagonists (AID 624476); conditions: NFkB reporter cell line viability counterscreen; series mostly up to 46.1 µM;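 further: cells exposed to compound for 48 hours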
[2] = qHTS Assay for Identification of Small Molecule Agonists for NFkB Signaling Pathway. (AID 624478); conditions: NFkB pathway reporter cell assay, agonist mode, cells co-stimulated with 10 pM TNF alpha; series mostly up to 46.1 µM;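 further: compounds tested together with TNF alpha at its EC50 of 10 pM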
Outline: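 Assay medium contained 0.5% FBS and 10 mM HEPES pH 7.3. Compounds were added together with TNF alpha (10 pM final), incubated 5 h at 37 C, and the beta-lactamase signal was measured fluorometrically.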

[3] = qHTS Assay for Identification of Small Molecule Antagonists for NFkB Signaling Pathway. (AID 624479; calls by dose curve); conditions: NFkB pathway reporter cell assay, antagonist mode; series mostly up to 38.3 µM

Measured: outcome

CC12CCC3C(CCC4=C(O)C(=O)CCC43C)C1CCC2=O (stereo not drawn)
inactive: all assays above

Reference: PubChem BioAssay (NCATS)
